Sampled rows, rich in hits. Any-hit rate of the full collection: about 7.5%.
B2AR arrestin: qHTS assay of beta-arrestin-biased ligands of beta2-adrenergic receptor | Beta-2 adrenergic receptor (Homo sapiens), P07550 | beta-arrestin recruitment to beta2AR, cell-based reporter | Potency, µM (top dose mostly 46.1 µM), hits mostly activators | hit rate 0.02% among 330,000; note: nearly all actives have a fitted effect of over 65% in size
TSHR antag: Antagonists of the Thyroid Stimulating Hormone Receptor: HTS campaign | Thyrotropin receptor (Homo sapiens), P16473 | TSHR-expressing cells, TSH-stimulated cAMP HTRF, 2 h; hits give low values | hit rate 0.2% among 330,000 | activity change, negative = inhibition, % at 11.5 µM | AID 504810, 2011;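 active = activity change below a set negative limit, meaning inhibition stronger than a set level, cut at about -70% in these data; inconclusive = activity change between two set negative limits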
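Antagonism was scored as loss of TSH-driven cAMP in TSHR cells, stimulated with 4nM TSH (EC80) for 2 hours at 37 deg C and detected by homogeneous HTRF competition immunoassay.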
Gal4-VP16 FLuc: VP16 counterscreen qHTS for inhibitors of ROR gamma transcriptional activity | Drosophila S2 Gal4-VP16 UAS-luciferase, luminescence, 20 h | Potency, µM (series often up to 53.6 µM), actives largely listed as inhibitors | hit rate 3.5% among 310,000;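 note: Gal4-VP16 expression switched on by copper sulfate through the metallothionein promoter; nearly all actives have a fitted effect of over 50% in size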
ELG1 repair inh: qHTS screen for small molecules that inhibit ELG1-dependent DNA repair in human embryonic kidney (HEK293T) cells expressing luciferase-tagged ELG1; HEK293T ELG1-luciferase reporter, luminescence, 16 h; DNA damage induced by 5-fluorouridine; Potency, µM (titrated, usually from 46.1 µM), hits mostly inhibitors; hit rate 2.3% among 330,000; AID 504467, 2011; note: nearly all actives have a fitted effect of over 55% in size
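Quantitative HTS, concentration-response format. 2,000 cells/well co-treated with 5-fluorouridine and compound, 16 hr in 5% CO2 at 37 °C; ONE-Glo luminescence read after 30 min.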
RORgamma inh: qHTS for inhibitors of ROR gamma transcriptional activity | Drosophila S2 Gal4-RORgamma UAS-luciferase reporter, 20 h | Potency, µM (series often up to 53.6 µM), usual class: inhibitors | hit rate 5.4% among 310,000 | AID 2551, 2010; note: nearly all actives have a fitted effect of over 60% in size
Target sequence (P51450 whole entry, looked up, the tested form may be a part): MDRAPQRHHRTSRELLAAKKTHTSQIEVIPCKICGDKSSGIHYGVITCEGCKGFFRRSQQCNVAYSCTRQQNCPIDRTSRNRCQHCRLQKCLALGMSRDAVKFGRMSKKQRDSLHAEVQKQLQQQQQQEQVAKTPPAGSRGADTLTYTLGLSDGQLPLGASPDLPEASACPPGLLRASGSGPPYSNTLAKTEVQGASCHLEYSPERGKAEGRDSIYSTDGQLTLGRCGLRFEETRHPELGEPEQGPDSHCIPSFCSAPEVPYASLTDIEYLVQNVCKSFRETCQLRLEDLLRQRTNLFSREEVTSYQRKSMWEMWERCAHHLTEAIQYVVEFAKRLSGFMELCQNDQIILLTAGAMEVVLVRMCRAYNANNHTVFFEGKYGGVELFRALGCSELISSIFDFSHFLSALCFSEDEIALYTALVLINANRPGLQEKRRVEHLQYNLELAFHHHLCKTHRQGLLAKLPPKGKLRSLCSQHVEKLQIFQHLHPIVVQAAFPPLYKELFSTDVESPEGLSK
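Luciferase reporter read in Schneider cells carrying Gal4-RORγ (mouse) and UAS-Photinus luciferase; cells given compound 1 h before 700 uM copper sulfate induction, then incubated 20 h at ambient temperature.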
A number is an active result; [ ] = another dose, or the depositor's remark. Unless noted, calls come from the whole dose curve; as a rule, active = well fitted curve in the direction sought with a large enough effect; inconclusive = small, poorly fitted or top-dose-only effect, or another doubt; inactive = no such curve, though single readings can be large; an effect the other way counts as inactive or inconclusive.

What do the screens show for `CCOc1cc(/C=N/Nc2nc(-c3cccc(S(=O)(=O)N4CCCC4)c3)cs2)ccc1O`?
B2AR arrestin: inactive; TSHR antag: inactive; Gal4-VP16 FLuc: inactive; ELG1 repair inh: 20.6µM; RORgamma inh: inconclusive

Results for CCCCCC(=O)N/N=C/c1ccc([N+](=O)[O-])o1 ?
B2AR arrestin: inactive; TSHR antag: inactive; Gal4-VP16 FLuc: inactive; RORgamma inh: inactive

What do the screens show for `CC(=O)c1c(C)[nH]c(C(=O)OCCCCN2C(=O)c3ccccc3C2=O)c1C`?
B2AR arrestin: inactive; TSHR antag: inactive; Gal4-VP16 FLuc: 8.91µM; ELG1 repair inh: 6.51µM; RORgamma inh: inconclusive

What do the screens show for `Cc1[nH]nc2c1C(c1cc(Br)cs1)C(C#N)=C(N)O2` (stereo not given)?
B2AR arrestin: inactive; TSHR antag: inactive; Gal4-VP16 FLuc: 7.1µM; ELG1 repair inh: inconclusive; RORgamma inh: 0.71µM

How did CCOc1ccc(NC(=O)c2ccc(N3CC4CC(C3)c3cccc(=O)n3C4)c(NC(=O)CCN3CCOCC3)c2)cc1 (stereo not given) do in these assays?
B2AR arrestin: inactive; TSHR antag: inactive; Gal4-VP16 FLuc: inactive; ELG1 repair inh: 7.3µM; RORgamma inh: inactive

Results for NC(=O)c1cc2ccc(O)cc2oc1=NCc1ccccc1 ?
B2AR arrestin: inactive; TSHR antag: inactive; Gal4-VP16 FLuc: inactive; ELG1 repair inh: 9.2µM; RORgamma inh: inactive

What do the screens show for `CCc1nnc(NC(=O)c2ccc(S(=O)(=O)N(CC(C)C)CC(C)C)cc2)o1`?
B2AR arrestin: inactive; TSHR antag: inactive; Gal4-VP16 FLuc: 0.35µM; ELG1 repair inh: inconclusive; RORgamma inh: 0.32µM

How did COc1ccc(NC(=O)NNC(=O)c2ccc(Cl)cc2Cl)cc1OC do in these assays?
B2AR arrestin: inactive; TSHR antag: inactive; Gal4-VP16 FLuc: inactive; ELG1 repair inh: inactive; RORgamma inh: inactive

Results for Cc1noc(C)c1S(=O)(=O)Nc1ccc(C(C)C)cc1 ?
B2AR arrestin: inactive; TSHR antag: inactive; Gal4-VP16 FLuc: inactive; ELG1 repair inh: inactive; RORgamma inh: inactive

How did Cc1ccc(S(=O)(=O)N[C@H]2COC(=O)CC=C[C@@H](C)[C@H]3C=C[C@H](O)[C@@H](COC(=O)CC=C[C@H]2C)O3)cc1 do in these assays?
Gal4-VP16 FLuc: inactive[10 µM]; RORgamma inh: inactive[10 µM]

How did NC(N)=N/N=C/c1cccc(Cl)c1Cl do in these assays?
B2AR arrestin: inactive; TSHR antag: inactive; Gal4-VP16 FLuc: inactive; ELG1 repair inh: inactive; RORgamma inh: inactive

Results for Cc1cc(C)n(-c2nnc3c4ccccc4n(C)c3n2)n1 ?
B2AR arrestin: inactive; TSHR antag: inactive; Gal4-VP16 FLuc: inconclusive; ELG1 repair inh: inconclusive; RORgamma inh: 3.2µM

How did COc1ccccc1C(=O)NCCn1cc(SCC(=O)Nc2cc(C)on2)c2ccccc21 do in these assays?
B2AR arrestin: inactive; TSHR antag: inactive; Gal4-VP16 FLuc: inactive; ELG1 repair inh: 23µM; RORgamma inh: inconclusive

Results for Cc1ccccc1C(=O)NC(=S)Nc1ccccc1C(F)(F)F ?
B2AR arrestin: inactive; TSHR antag: inactive; Gal4-VP16 FLuc: inconclusive; ELG1 repair inh: inactive; RORgamma inh: 0.794µM

Results for CCCC(=O)C1=C(O)C(C(=O)OC)C(C)(C)CC1=NCCc1ccccc1 (stereo not given) ?
B2AR arrestin: inactive; TSHR antag: inactive; Gal4-VP16 FLuc: inactive; ELG1 repair inh: inactive; RORgamma inh: inactive

How did CC(=O)N1c2ccc(S(=O)(=O)N3CCCC3C(=O)NCc3ccccc3Cl)cc2CC1C (stereo not given) do in these assays?
B2AR arrestin: inactive; TSHR antag: inactive; Gal4-VP16 FLuc: inactive; ELG1 repair inh: inactive; RORgamma inh: 6.31µM

What do the screens show for `Cc1cccc(NC(=S)NC2CC3CCCC(C2)N3Cc2cccs2)c1C` (stereo not given)?
B2AR arrestin: inactive; TSHR antag: inactive; Gal4-VP16 FLuc: inconclusive; ELG1 repair inh: inactive; RORgamma inh: 2.5µM

Results for CC1CCCCN1S(=O)(=O)c1cccc2nonc12 (stereo not given) ?
B2AR arrestin: inactive; TSHR antag: inactive; Gal4-VP16 FLuc: inactive; ELG1 repair inh: inactive; RORgamma inh: inactive

Results for Cc1c(Cl)cccc1NC(=S)NC1CC1 ?
B2AR arrestin: inactive; TSHR antag: inactive; Gal4-VP16 FLuc: inconclusive; ELG1 repair inh: inactive; RORgamma inh: 10µM

How did O=C(CCCN1C(=O)/C(=C\c2cccs2)SC1=S)NNC(=O)c1cccnc1 do in these assays?
B2AR arrestin: inactive; TSHR antag: inactive; Gal4-VP16 FLuc: inconclusive; ELG1 repair inh: inactive; RORgamma inh: 5.6µM

What do the screens show for `COc1ccccc1CNc1cc(C)ccc1C`?
B2AR arrestin: inactive; TSHR antag: inactive; Gal4-VP16 FLuc: inactive; ELG1 repair inh: inactive; RORgamma inh: inactive

How did Cc1ccc(C)c(NC(=O)c2ccccn2)c1 do in these assays?
B2AR arrestin: inactive; TSHR antag: inactive; Gal4-VP16 FLuc: inactive; ELG1 repair inh: inconclusive; RORgamma inh: inactive

Results for COc1cccc(Cn2c(=O)c(-c3cccs3)nc3cnc(OCc4ccccc4)nc32)c1 ?
Gal4-VP16 FLuc: inactive; RORgamma inh: inactive

What do the screens show for `CC1(C)CCc2cc(CN3CCN(c4ccccn4)CC3)ccc2O1`?
B2AR arrestin: inactive; TSHR antag: inactive; Gal4-VP16 FLuc: inactive; ELG1 repair inh: inconclusive; RORgamma inh: inactive

How did O=S(=O)(CCC(F)=C(F)F)c1nnnn1C1CCCCC1 do in these assays?
Gal4-VP16 FLuc: inactive; RORgamma inh: inactive

How did CCN1CCCc2cc(CN(CCN3CCOCC3)C(=S)Nc3cccc(Cl)c3)ccc21 do in these assays?
B2AR arrestin: inactive; TSHR antag: inactive; Gal4-VP16 FLuc: inactive[10 µM]; ELG1 repair inh: inactive; RORgamma inh: 7.1µM

What do the screens show for `Cc1cc(C)c(OCCCNC2CCCC2)c(Br)c1`?
B2AR arrestin: inactive; TSHR antag: inactive; Gal4-VP16 FLuc: inactive; ELG1 repair inh: inconclusive; RORgamma inh: inactive

How did Cc1ccc(C)c(SCC(=O)Nc2nnc(-c3ccccc3)o2)c1 do in these assays?
B2AR arrestin: inactive; TSHR antag: inactive; Gal4-VP16 FLuc: 5.01µM; ELG1 repair inh: inactive; RORgamma inh: 2µM

Results for Cc1ccc(C)c(NC(=O)CCC(=O)N/N=C/c2ccc[nH]2)c1 ?
B2AR arrestin: inactive; TSHR antag: inactive; Gal4-VP16 FLuc: inactive; ELG1 repair inh: inactive; RORgamma inh: inactive

Results for COc1ccc(C(CC(=O)N2CCCC2)c2c(OC)cc(OC)c3c(-c4ccccc4)cc(=O)oc23)cc1 (stereo not given) ?
B2AR arrestin: inactive; TSHR antag: inactive; Gal4-VP16 FLuc: inactive; ELG1 repair inh: inactive; RORgamma inh: inactive

What do the screens show for `Cc1cc(C)cc(NC(=O)C(=O)NCCc2c[nH]c3ccccc23)c1`?
B2AR arrestin: inactive; TSHR antag: inactive; Gal4-VP16 FLuc: inactive; ELG1 repair inh: inactive; RORgamma inh: inactive

Results for Cc1ccn2c(NC(C)(C)C)c(-c3cccs3)nc2c1 ?
B2AR arrestin: inactive; TSHR antag: inactive; Gal4-VP16 FLuc: inactive; ELG1 repair inh: inactive; RORgamma inh: 11.2µM

High-throughput results (PubChem)
